Laboratory results taken from PubChem BioAssay (EPA / NIEHS).
“And” between values parts separate entries of the source, which are not always exact repeats. Identical values can stand only once. Where a structure was tested more than once in an assay, its records may differ in their call. The source made the active and inactive calls. Rule for the calls: active = hit-call score of the fitted dose curve at least 0.9, where 1 is the maximum; inactive = score below 0.9.

What was measured:
[1] = read-out: Vascular cell adhesion molecule 1 (VCAM1), VCAM1 (gene 7412); assay: BSK_4H_VCAM1: BioMAP Diversity Plus: 4H Assay for Vascular cell adhesion molecule 1 (VCAM1) Biomarker Activity (AID 2283033); settings: primary human endothelial cells (HUVEC); actives raise or lower the signal
Summary of the method: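 In this human endothelial (HUVEC) system, biomarker ELISA was run 24 h after compound addition, and total protein in parallel wells was assessed by SRB at 560 nm; DMSO served as negative control.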

[2] = read-out: Interferon-gamma inducible Protein 10 (IP10), CXCL10 (gene 3627); assay: BSK_BE3C_IP10: BioMAP Diversity Plus: BE3C Assay for Interferon-gamma inducible Protein 10 (IP10) Biomarker Activity (AID 2283034); settings: primary human bronchial epithelial cells; actives raise or lower the signal
Summary of the method: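 BE3C cells (human bronchial epithelial, primary); 24 h exposure; ELISA for IP-10; DMSO-referenced bidirectional fit.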

[3] = read-out: Monokine induced gamma interferon (MIG), CXCL9 (gene 4283); assay: BSK_BE3C_MIG: BioMAP Diversity Plus: BE3C Assay for Monokine induced gamma interferon (MIG) Biomarker Activity (AID 2283035); settings: primary human bronchial epithelial cells; actives raise or lower the signal
Summary of the method: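 ELISA quantified MIG after 24 h exposure of primary bronchial epithelial cultures, analysed in both directions relative to DMSO. Cytotoxicity tracked in parallel cultures by sulforhodamine B staining.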

[4] = read-out: Plasminogen activator inhibitor-1 (PAI1), SERPINE1 (gene 5054); assay: BSK_BE3C_PAI1: BioMAP Diversity Plus: BE3C Assay for Plasminogen activator inhibitor-1 (PAI1) Biomarker Activity (AID 2283037); settings: primary human bronchial epithelial cells; actives raise or lower the signal
Summary of the method: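 In this multiplexed primary-cell system, bronchial epithelial cells receive test chemical and are sampled at 24 h. PAI-1 is read by ELISA, with DMSO serving as negative control for bidirectional fitting.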

[5] = read-out: urokinase plasminogen activator (uPA), PLAU (gene 5328); assay: BSK_BE3C_uPA: BioMAP Diversity Plus: BE3C Assay for urokinase plasminogen activator (uPA) Biomarker Activity (AID 2283038); settings: primary human bronchial epithelial cells; actives raise or lower the signal
Summary of the method: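 Primary human bronchial epithelial cells, uPA measured by ELISA 24 h after dosing. Bidirectional change relative to DMSO; cytotoxicity checked in parallel cultures by sulforhodamine B total-protein staining.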

[6] = read-out: Urokinase-type plasminogen activator receptor (uPAR), PLAUR (gene 5329); assay: BSK_BE3C_uPAR: BioMAP Diversity Plus: BE3C Assay for Urokinase-type plasminogen activator receptor (uPAR) Biomarker Activity (AID 2283039); settings: primary human bronchial epithelial cells; actives raise or lower the signal
Summary of the method: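 Chemically treated human bronchial epithelial cells (lung primary) are assayed for uPAR by ELISA after 24 h, with data fitted in both directions using DMSO as negative control.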

[7] = read-out: Interleukin-6 (IL6), IL6 (gene 3569); assay: BSK_CASM3C_IL6: BioMAP Diversity Plus: CASM3C Assay for Interleukin-6 (IL6) Biomarker Activity for (AID 2283040); settings: primary human coronary artery smooth muscle cells; actives raise or lower the signal
[8] = read-out: Tissue plasminogen activator (tPA), PLAT (gene 5327); assay: BSK_BE3C_tPA: BioMAP Diversity Plus: BE3C Assay for Tissue plasminogen activator (tPA) Biomarker Activity (AID 2283041); settings: primary human bronchial epithelial cells; actives raise or lower the signal
Summary of the method: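 Using human lung primary bronchial epithelial cells, tPA was measured by ELISA 24 h after dosing; data fitted relative to DMSO.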

[9] = read-out: Interleukin-8 (IL8), CXCL8 (gene 3576); assay: BSK_CASM3C_IL8: BioMAP Diversity Plus: CASM3C Assay for Interleukin-8 (IL8) Biomarker Activity (AID 2283042); settings: primary human coronary artery smooth muscle cells; actives raise or lower the signal;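 note: IL-8 protein level quantified by ELISA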
[10] = read-out: Human Leukocyte Antigen - DR isotype (HLADR), HLA-DRA (gene 3122); assay: BSK_CASM3C_HLADR: BioMAP Diversity Plus: CASM3C Assay for Human Leukocyte Antigen - DR isotype (HLADR) Biomarker Activity (AID 2283043); settings: primary human coronary artery smooth muscle cells; actives raise or lower the signal;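 note: cell-surface HLA-DR protein level quantified by ELISA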
[11] = read-out: Macrophage colony-stimulating factor (MCSF), CSF1 (gene 1435); assay: BSK_CASM3C_MCSF: BioMAP Diversity Plus: CASM3C Assay for Macrophage colony-stimulating factor (MCSF) Biomarker Activity (AID 2283044); settings: primary human coronary artery smooth muscle cells; actives raise or lower the signal;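 note: M-CSF protein amount quantified by ELISA after 24 h exposure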
[12] = read-out: Low-density lipoprotein receptor (LDLR), LDLR (gene 3949); assay: BSK_CASM3C_LDLR: BioMAP Diversity Plus: CASM3C Assay for Low-density lipoprotein receptor (LDLR) Biomarker Activity (AID 2283045); settings: primary human coronary artery smooth muscle cells; actives raise or lower the signal;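 note: LDLR protein level on the cell surface quantified by ELISA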
[13] = read-out: Monocyte Chemoattractant Protein-1 (MCP1), CCL2 (gene 6347); assay: BSK_CASM3C_MCP1: BioMAP Diversity Plus: CASM3C Assay for Monocyte Chemoattractant Protein-1 (MCP1) Biomarker Activity (AID 2283046); settings: primary human coronary artery smooth muscle cells; actives raise or lower the signal;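 note: MCP-1 level quantified by ELISA 24 h after dosing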
[14] = BSK_CASM3C_Proliferation: Cell Proliferation Assessment in the BioMAP Diversity Plus: CASM3C Assay (AID 2283047); settings: primary human coronary artery smooth muscle cells;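 note: sulforhodamine B total protein stain as relative cell number at 560 nm; sub-confluent cells exposed 48 h before staining; fitted both ways against DMSO so gain or loss of cell number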
[15] = read-out: Monokine induced gamma interferon (MIG), CXCL9 (gene 4283); assay: BSK_CASM3C_MIG: BioMAP Diversity Plus: CASM3C Assay for Monokine induced gamma interferon (MIG) Biomarker Activity (AID 2283048); settings: primary human coronary artery smooth muscle cells; actives raise or lower the signal;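 note: MIG protein level measured by ELISA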
[16] = read-out: serum amyloid A (SAA), SAA1 (gene 6288); assay: BSK_CASM3C_SAA: BioMAP Diversity Plus: CASM3C Assay for serum amyloid A (SAA) Biomarker Activity (AID 2283049); settings: primary human coronary artery smooth muscle cells; actives raise or lower the signal;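 note: SAA protein level quantified by ELISA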
[17] = BSK_CASM3C_SRB: Viability Assessment in the BioMAP Diversity Plus: CASM3C Assay (AID 2283050); settings: primary human coronary artery smooth muscle cells;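 note: total protein by SRB staining as cytotoxicity measure in parallel cultures; cells exposed to compound for 24 h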
[18] = read-out: Thrombomodulin, THBD (gene 7056); assay: BSK_CASM3C_Thrombomodulin: BioMAP Diversity Plus: CASM3C Assay for Thrombomodulin Biomarker Activity (AID 2283051); settings: primary human coronary artery smooth muscle cells; actives raise or lower the signal;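 note: thrombomodulin protein level measured by ELISA 24 h after dosing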
[19] = read-out: Tissue Factor, F3 (gene 2152); assay: BSK_CASM3C_TissueFactor: BioMAP Diversity Plus: CASM3C Assay for Tissue Factor Biomarker Activity (AID 2283052); settings: primary human coronary artery smooth muscle cells; actives raise or lower the signal;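 note: cell surface tissue factor protein level read by ELISA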
[20] = read-out: Transforming growth factor beta 1 (TGFb1), TGFB1 (gene 7040); assay: BSK_BE3C_TGFb1: BioMAP Diversity Plus: BE3C Assay for Transforming growth factor beta 1 (TGFb1) Biomarker Activity (AID 2283036); settings: primary human bronchial epithelial cells; actives raise or lower the signal
Summary of the method: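 TGF-b1 measured via ELISA, 24 h after chemical dosing of human bronchial epithelial cells (BE3C). Overt cytotoxicity assessed in parallel by SRB (0.1%, TCA-fixed, 560 nm); analysis bidirectional relative to DMSO.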

Measured: AC50

OCCCCO
not listed: [20]
inactive: all other assays above

O=C(O)C1(c2ccc3c(c2)OC[C@H](Cc2ccc(-c4ccccc4)cc2)[C@H]3O)CCCC1
active: [2] 5.91 µM | [20] 13 µM | [4] 12.4 µM | [5] 13.8 µM | [6] 14.1 µM | [8] 4.2 µM | [10] 25 µM | [14] 33.3 µM
not listed: [3]
inactive: all other assays above

Oc1ccc(Cc2ccc(O)cc2)cc1
not listed: [8]
inactive: all other assays above

CC(C)(C)c1ccccc1O
inactive: all assays above

Cc1ccccc1OP(=O)(Oc1ccccc1C)Oc1ccccc1C
inactive: [5] | [6] | [9] | [12] | [15] | [16] | [18] | [19]
active: [1] 7.84 µM | [2] 13.3 µM | [20] 11.4 µM | [4] 11 µM | [7] 8.58 µM | [8] 7.43 µM | [10] 32.9 µM | [11] 29.4 µM | [13] 24.3 µM | [14] 24.3 µM | [17] 30.1 µM

c1ccc2sc(SNC3CCCCC3)nc2c1
inactive: all assays above

Cc1c([N+](=O)[O-])c(C)c([N+](=O)[O-])c(C(C)(C)C)c1[N+](=O)[O-]
not listed: [8]
inactive: all other assays above

CC(C)N(C(=O)CCl)c1ccccc1
inactive: [3] | [20] | [4] | [5] | [6] | [8]
active: [1] 20 µM | [2] 33.5 µM | [7] 32.9 µM | [9] 27.1 µM | [10] 6.14 µM | [11] 13.3 µM | [12] 5.57 µM | [13] 6.89 µM | [14] 6.4 µM | [15] 12.4 µM | [16] 4.5 µM | [17] 6.28 µM | [18] 2.75 µM | [19] 20 µM

O=[N+]([O-])c1cccc2ccccc12
not listed: [8]
inactive: all other assays above

CC(C)=CC1C(C(=O)OCc2cccc(Oc3ccccc3)c2)C1(C)C (stereo not drawn)
active: [8] 9.82 µM | [10] 20 µM | [18] 10.4 µM | [19] 9.79 µM
inactive: all other assays above

Cc1ccc2nc3sc(=O)sc3nc2c1
active: [1] 7.39 µM
not listed: [3]
inactive: all other assays above

Cc1cc(Cl)ccc1N
active: [4] 3.97 µM
not listed: [8]
inactive: all other assays above

C[C@]12CC[C@@H](O)C[C@@H]1CC[C@@H]1[C@@H]2CC[C@]2(C)C(=O)CC[C@@H]12
active: [12] 29 µM
not listed: [8]
inactive: all other assays above

CCCCCCCCCCCCc1cccc(S(=O)(=O)O)c1
active: [2] 13 µM | [3] 30.1 µM | [20] 5.79 µM | [4] 23.7 µM | [5] 28.4 µM | [6] 29.1 µM | [8] 3.92 µM
inactive: all other assays above

CC(C)(COCC1CO1)COCC1CO1 (stereo not drawn)
not listed: [8]
inactive: all other assays above

CC(C)(C)c1cc([N+](=O)[O-])cc(C(C)(C)C)c1O
not listed: [8]
inactive: all other assays above

CC1(C)[C@H](C(=O)O[C@H](C#N)c2cccc(Oc3ccccc3)c2)[C@@H]1/C=C(\Cl)C(F)(F)F
inactive: [1] | [2] | [3] | [20] | [4] | [5] | [6] | [7] | [9] | [10] | [11] | [12] | [13] | [14] | [15] | [16] | [17] | [19]
active: [12] 3.39 µM | [18] 5.06 µM and 7.16 µM

CC(C)O.CC(C)O.OCCN(CCO)CCO.OCCN(CCO)CCO.[Ti]
inactive: all assays above

Clc1cccc(Cl)c1
inactive: all assays above

Clc1cccc(Cl)c1Cl
not listed: [3]
inactive: all other assays above

O=C(Cc1ccccc1)OCCc1ccccc1
not listed: [8] | [20]
inactive: all other assays above

C=CC(Cl)CCl (stereo not drawn)
active: [13] 0.0777 µM
inactive: all other assays above

CCCCOC(=O)COC(=O)c1ccccc1C(=O)OCCCC
not listed: [20]
inactive: all other assays above

CCCCN(CCCC)C(=S)[S-].CCCCN(CCCC)C(=S)[S-].[Ni+2]
inactive: all assays above

c1ccc(-c2cccc(-c3ccccc3)c2)cc1
active: [1] 14 µM | [2] 14.4 µM | [8] 6.98 µM | [17] 33.5 µM | [18] 20 µM
inactive: all other assays above

CCOC(=O)CC(=O)CCl
active: [1] 20 µM | [2] 20 µM | [20] 5.96 µM | [5] 4.09 µM | [7] 28.8 µM | [10] 8.67 µM | [11] 20 µM | [14] 26.3 µM | [15] 31.6 µM | [17] 25.7 µM | [19] 14 µM
inactive: [3] | [4] | [6] | [9] | [12] | [13] | [16] | [18]

OC(Cc1ccccc1Cl)(Cn1[nH]cnc1=S)C1(Cl)CC1 (stereo not drawn)
active: [1] 20 µM | [2] 15.8 µM | [20] 8.86 µM | [4] 6.3 µM | [5] 20 µM | [6] 12.6 µM | [8] 20 µM | [10] 26.7 µM | [12] 3.97 µM | [16] 5.29 µM | [17] 31.4 µM | [19] 15.3 µM
inactive: [7] | [9] | [11] | [13] | [14] | [15] | [18]
